About 130 (0.54%) of roughly 24,000 compounds were called active. This is one part of a sample in which actives are shown more often than they occur. Values without a mark were called inactive.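 Rule for the calls: active = side scatter shift above 30%; inactive = the rest.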
Test: activators of LNCaP prostate cell differentiation, primary screen, flow cytometry side scatter (AID 795);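 note: androgen-responsive LNCaP prostate cancer cells in charcoal-stripped serum medium; percent of cells past a gate set so DMSO wells show 10% shift; higher shift means more granular cells and more differentiation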
Conditions: 4 d, at 10 µM, active compounds read high
For `COc1ccc2c(CC(=O)Nc3nnc(C4CC4)s3)coc2c1`, the side scatter shift was 7%.
`O=C(CNS(=O)(=O)c1ccc(Br)s1)NCc1ccc2c(c1)OCO2` gave a side scatter shift of 9%.
`CCOC(=O)C1C(=O)C=C(c2ccc(OC)cc2)CC1c1ccco1` (stereo not given) gave a side scatter shift of 5%.
With `Cn1c(=O)c2c(nc(N3CCCCCC3)n2CC(=O)c2ccc(Br)cc2)n(C)c1=O` the side scatter shift was 21%.
In the case of `Cc1ccc(-n2nc3cc(Cl)c(NC(=O)c4ccco4)cc3n2)cc1`, the side scatter shift is reported as 36% (active).
`CCc1nnc(NC(=O)CSc2nnc(Cc3ccccc3)n2-c2ccc(OC)cc2)s1` gave a side scatter shift of 6%.
With `Cc1ccc(S(=O)(=O)n2nc(OC(=O)C(C)(C)C)cc2N)cc1` the side scatter shift was 6%.
Work on `CC1CCCC(C)N1CCCNC(=O)c1cc2c(=O)n(C)c3ccccc3c2n1C` (stereo not given) yielded a side scatter shift of 9%.
In the case of `CC1(C)CN=C(N2CCN(c3ncnc4sc5c(c34)CCCC5)CC2)S1`, the side scatter shift is reported as 4%.
`O=C(Nc1ccccc1C(F)(F)F)c1cc(-c2ccc(O)cc2)on1` showed a side scatter shift of 5%.
For `COc1ccccc1C(=O)N1CCNC(=O)C1CC(=O)Nc1ccc(Cl)cc1` (stereo not given), the side scatter shift was 7%.
`CCCCCCn1c(CN2CCCC(C)C2)nc2c1c(=O)n(C)c(=O)n2C` (stereo not given) showed a side scatter shift of 7%.
Work on `CCCSc1nc2c(c(=O)[nH]c(=O)n2C)n1CCc1ccccc1` yielded a side scatter shift of 9%.
Work on `CC(CCc1ccccc1)NC(=O)c1ccc(Br)o1` (stereo not given) yielded a side scatter shift of 5%.
In the case of `CCOC(=O)N1CCC(NC(=O)Cc2cn(C)c3ccccc23)CC1`, the side scatter shift is reported as 8%.
Compound `O=C(CCN1C(=O)c2ccncc2C1=O)Nc1ccc2c(c1)OCCO2` has a side scatter shift of 13%.
`CCOC(=O)N1CCC(Nc2c(NCCN3CCN(c4cccc(Cl)c4)CC3)c(=O)c2=O)CC1` showed a side scatter shift of 16%.
With `CC1=C(C(=O)Nc2ccccc2)C(c2cccs2)C(C#N)=C(SCC#N)N1` (stereo not given) the side scatter shift was 4%.
`O=C(NCc1cccnc1)c1ccc(CS(=O)(=O)c2ccc(Br)cc2)o1` showed a side scatter shift of 4%.
Compound `Cc1cc(C)nc(NC2=NCC(=O)N2c2ccc(Cl)cc2)n1` has a side scatter shift of 5%.
Work on `Cc1ccsc1C(C(=O)NC1CCCCC1)N(C(=O)Cc1cccs1)C1CC1` (stereo not given) yielded a side scatter shift of 9%.
`CC1CCc2c(sc3c2C2=NS(=O)(=O)CCN2C=N3)C1` (stereo not given) gave a side scatter shift of 12%.
Compound `O=C1Nc2c(Br)cc(Br)cc2C1(O)N1CCOCC1` (stereo not given) has a side scatter shift of 13%.
`CC(NC(=O)COc1ccccc1)C(=O)NC1=NCCS1` (stereo not given) showed a side scatter shift of 13%.
With `O=C(Nc1cccnc1)c1noc2c1CCCCC2` the side scatter shift was 12%.
For `COc1cccc(OCC(=O)Nc2ccccc2C(N)=O)c1`, the side scatter shift was 9%.
In the case of `Cc1nc2ccc(NC(=O)N3CCC(c4ccccc4)C3)cc2nc1C` (stereo not given), the side scatter shift is reported as 11%.
Work on `Cc1nnc(C)n1/N=C/c1ccc(C(C)C)cc1` yielded a side scatter shift of 18%.
`Cn1c(=O)cc(OCCCC(=O)N2CCN(c3ccccn3)CC2)c2ccccc21` showed a side scatter shift of 2%.
Work on `COc1ccc(OC)c(CNC(=O)CCc2nc(-c3cccs3)no2)c1` yielded a side scatter shift of 12%.
Work on `O=C(COC(=O)c1ccccc1C(=O)c1ccccc1)c1ccco1` yielded a side scatter shift of 7%.
With `Cc1cc(=O)n(C)c(=O)n1CCCNc1ccccc1` the side scatter shift was 9%.
Work on `O=C(CSC1=Nc2ccccc2C2=NC(c3ccccc3)C(=O)N12)NCC1CCCO1` (stereo not given) yielded a side scatter shift of 8%.
Compound `CCN(CC)C(=O)c1sc(NC(=O)c2ccco2)c(C#N)c1C` has a side scatter shift of 7%.
Compound `CCOC(=O)c1c(N)c(C#N)nn1-c1ccccc1C(=O)OC` has a side scatter shift of 6%.
For `Cc1ccc(N(C(=O)CC2NC(=O)NC2=O)C2(C(=O)NC3CCCC3)CCCCC2)cc1` (stereo not given), the side scatter shift was 0%.
For `CCCCOC(=O)NCN1C(=O)C2C3C=CC(C3)C2C1=O` (stereo not given), the side scatter shift was 11%.
`CCn1c(=O)cc(OCC(=O)NCCCN2CCN(c3cccc(Cl)c3)CC2)c2ccccc21` showed a side scatter shift of 27%.
Work on `CCOC(=O)N1CCC(C(N)=O)CC1` yielded a side scatter shift of 12%.
Work on `Cc1ccc(N2C(=O)c3oc4ccccc4c(=O)c3C2c2cccnc2)nc1` (stereo not given) yielded a side scatter shift of 3%.
In the case of `COc1cc2ccccc2cc1C(=O)Nc1ccc(S(=O)(=O)Nc2cc(C)on2)cc1`, the side scatter shift is reported as 12%.
`CCOC(=O)C1(c2ccccc2)NC(c2ccc(N(C)C)cc2)C2C(=O)N(C)C(=O)C21` (stereo not given) gave a side scatter shift of 11%.
`CCOC(=O)CSc1nnc(CNC(=O)Cc2ccccc2)n1-c1ccccc1OC` gave a side scatter shift of 15%.
In the case of `Cn1c(=O)cc(OCCCC(=O)N2CCN(Cc3ccc4c(c3)OCO4)CC2)c2ccccc21`, the side scatter shift is reported as 12%.
With `COc1ccccc1NC(=O)CSc1nnc(Cc2cccn2C)n1-c1ccc(F)cc1` the side scatter shift was 14%.
